Results from PubChem BioAssay AID2283197 (EPA ToxCast).
The source made the active and inactive calls. The calls were made as follows: active = hit-call score of the fitted dose curve at least 0.9, where 1 is the maximum; inactive = score below 0.9.

These compounds were tested against human Protein Kinase D2 (PKD2), PRKD2 (gene 25865) (UniProt Q9BZL6) (assay: NVS_ENZ_hPKD2: NovaScreen (NVS) Enzymatic Assay for human Protein Kinase D2 (PKD2)).
Experimental: NVS_ENZ_hPKD2 is a biochemical, single-readout assay that uses extracted gene-proteins in a cell-free assay. Measurements were taken 1 hour after chemical dosing in a 384-well plate.NVS_ENZ_hPKD2 is one of one assay component(s) measured or calculated from the NVS_ENZ_hPKD2 assay. It is designed to make measurements of enzyme activity, a form of enzyme reporter, as detected with fluorescence intensity signals by Fluorescence and electrophoretic mobility shift technology.Data from the assay component NVS_ENZ_hPKD2 was analyzed into 1 assay endpoint. This assay endpoint, NVS_ENZ_hPKD2, was analyzed in the positive analysis fitting direction relative to DMSO as the negative control and baseline of activity. Using a type of enzyme reporter, loss-of-signal activity can be used to understand changes in the enzymatic activity as they relate to the gene PRKD2. Furthermore, this assay endpoint can be referred to as a primary readout, because this assay has produced multiple assay endpoints where this one serves a enzymatic activity function. To generalize the intended target to other relatable targets, this assay endpoint is annotated to the kinase intended target family, where the subfamily is serine/threonine kinase.
Binding assays used specific radioligands (tritiated, iodinated) with non-radioactive competitive displacement ligands in agonist or antagonist protocols (as indicated) and various reference compounds and inhibitors to titrate specific binding to receptors and transporters. Most enzyme assays (CYPs, kinases, phosphatases, proteases, HDACs) used recombinant protein and specific substrates (fluorescence mostly, some colorimetric and radioactive) and inhibitors, followed by a biochemical separation of substrate and product. All assays for the biochemical HTS were initially run in duplicate at a single concentration (10 uM for CYP450 assays and 25 uM for all others). Assay-chemical combinations meeting a pre-defined threshold (e.g., 30% inhibition and other criteria defined below) were then run in singleton concentration-response format with maximum concentration of 20 uM for CYPs and 50 uM for all others. Each assay was run with positive and negative controls, and concurrent controls on every plate. The follow-up (secondary) screen tested active chemical-pairs in concentration series, as well as a few additional assays not tested in the primary screen, some selected negative inactives, and several cases re-run in the concentration series for confirmatory purposes.

Sequence of human Protein Kinase D2 (PKD2), PRKD2 (gene 25865) (Q9BZL6 whole entry, looked up): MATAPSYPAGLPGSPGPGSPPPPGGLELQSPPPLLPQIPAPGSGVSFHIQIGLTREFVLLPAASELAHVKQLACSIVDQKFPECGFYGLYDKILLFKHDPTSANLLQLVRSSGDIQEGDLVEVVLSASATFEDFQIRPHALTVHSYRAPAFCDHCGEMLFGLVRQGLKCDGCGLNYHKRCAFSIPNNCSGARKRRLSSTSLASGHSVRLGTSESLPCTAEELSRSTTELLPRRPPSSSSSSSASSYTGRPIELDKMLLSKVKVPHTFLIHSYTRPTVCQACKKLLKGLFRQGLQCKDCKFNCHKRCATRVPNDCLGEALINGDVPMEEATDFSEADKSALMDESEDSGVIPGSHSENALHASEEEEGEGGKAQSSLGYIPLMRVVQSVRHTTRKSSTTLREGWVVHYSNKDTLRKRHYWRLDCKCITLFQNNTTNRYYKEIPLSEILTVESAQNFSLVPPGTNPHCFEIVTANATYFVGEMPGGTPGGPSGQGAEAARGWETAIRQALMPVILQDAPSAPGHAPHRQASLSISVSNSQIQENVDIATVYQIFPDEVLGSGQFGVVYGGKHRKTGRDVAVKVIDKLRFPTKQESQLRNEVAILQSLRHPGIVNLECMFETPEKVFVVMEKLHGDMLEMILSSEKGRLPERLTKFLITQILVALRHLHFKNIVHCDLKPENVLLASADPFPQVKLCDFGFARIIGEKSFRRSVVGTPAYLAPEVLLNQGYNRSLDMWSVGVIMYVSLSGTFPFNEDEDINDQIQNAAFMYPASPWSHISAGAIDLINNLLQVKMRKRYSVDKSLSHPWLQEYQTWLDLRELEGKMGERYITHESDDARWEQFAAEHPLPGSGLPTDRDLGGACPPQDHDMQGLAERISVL

SMILES | AC50 | outcome
Oc1ccc(Cl)cc1Cc1ccccc1 | 25 µM (active) | 
O=C(Nc1ccccc1)Nc1cnns1 |  | inactive
O=C(Nc1ccccc1)Nc1ccnc(Cl)c1 |  | inactive
COc1ccc(C(c2ccc(OC)cc2)C(Cl)(Cl)Cl)cc1 |  | inactive
